We go through 14 compounds from PubChem BioAssay.

Each structure is given as a SMILES string. Calls of active or inactive are those of the source.

For test [1], the system named is Plasmodium falciparum Sir2 (PF13_0152, Sir2A). The test is described as follows: Plasmodium falciparum Sir2A binding compounds – biochemical, small-molecule microarray, 635 nm fluorescence, primary screen (AID 1098).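 Note: score merges spot fluorescence intensity with its signal-to-noise ratio.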 As to conditions: fluorescence 635 nm, higher = more signal.
The nature of test [2]: probe aDKK1 binding to arrayed compounds – biochemical, biotinylated probe, 635/667 nm fluorescence, primary screen (AID 1099).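 Note: score merges 667nm spot fluorescence with signal to noise across triplicate slides; reference of the scale not given here.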 The conditions noted are these: small-molecule microarray, higher = more signal.
Test [3] is described as follows: probe aCHRDL2 binding to arrayed compounds – biochemical, biotinylated probe, 635/667 nm fluorescence, primary screen (AID 1100). As to conditions: small-molecule microarray, higher = more signal.
Test [4] in a line: change in splice reporter luminescence, either direction, cell-based, HEK293, spliceosome inhibition project, primary screen (AID 1101).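 Note: HEK293 cells carrying a splicing-competent luciferase reporter gene; test concentration not given here.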 The conditions noted are these: HEK293 splicing luciferase reporter, 24 h, higher = more signal, called active from +8 up or from −8 down. In general terms: A reporter such as luciferase makes a cellular process visible.
Test [5] deals with Fibroblast growth factor 10 (Homo sapiens) (UniProt O15520). The test is described as follows: compounds binding fibroblast growth factor 10 – biochemical, small-molecule microarray, 635 nm fluorescence, primary screen (AID 1102). The conditions noted are these: FGF10 binding, fluorescence 635 nm, higher = more signal.
Sequence of Fibroblast growth factor 10 (Homo sapiens) (O15520 whole entry, looked up): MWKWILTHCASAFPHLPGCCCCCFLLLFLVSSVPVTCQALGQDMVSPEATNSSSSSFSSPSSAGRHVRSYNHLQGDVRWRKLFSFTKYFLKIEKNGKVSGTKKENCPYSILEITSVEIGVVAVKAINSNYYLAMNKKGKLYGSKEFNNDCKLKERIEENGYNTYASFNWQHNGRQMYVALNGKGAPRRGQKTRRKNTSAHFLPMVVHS
In test [6] the test system is glycogen synthase kinase-3 (GSK3A per assay name; protocol says GSK3B). The test is described as follows: compounds binding glycogen synthase kinase-3 – biochemical, small-molecule microarray, 635 nm fluorescence, GSK3A, primary screen (AID 1103). Note: the record names both GSK3A and GSK3B. The conditions noted are these: fluorescence 635 nm, higher = more signal.
Test [7] concerns the target Epidermal growth factor receptor (Homo sapiens) (UniProt P00533). The test is described as follows: compounds binding epidermal growth factor receptor – biochemical, small-molecule microarray, 635 nm fluorescence, primary screen (AID 1104).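 Note: score merges 667 nm emission intensity with spot signal to noise over triplicate slides.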 The conditions noted are these: EGFR binding, higher = more signal.
Test [8] concerns the target Follistatin-related protein 3 (Homo sapiens) (UniProt O95633). The test is described as follows: compounds binding follistatin-related protein 3 – biochemical, small-molecule microarray, 635 nm fluorescence, primary screen (AID 1105).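 Note: score merges emission near 667 nm and signal to noise per printed spot across three slides.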 The conditions noted are these: FSTL3 binding, higher = more signal.
Test [9] addresses Dickkopf-related protein 1 (Homo sapiens) (UniProt O94907). The test is described as follows: small molecules binding DKK1 protein – biochemical, small-molecule microarray, 635 nm fluorescence scan, primary screen (AID 1106).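 Note: score merges emission near 667 nm with signal to noise over three replicate slides.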 The conditions noted are these: higher = more signal.
Test [10] has as its system Inhibin beta A chain (activin A). The test is described as follows: small molecules binding activin A – biochemical, small-molecule microarray, 635 nm fluorescence scan, primary screen (AID 1107).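 Note: mouse activin A protein probed at 4.33 µg/mL on printed slides; score merges bound-protein fluorescence near 667 nm with spot signal-to-noise.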 The conditions noted are these: INHBA, higher = more signal.

Sequence of Epidermal growth factor receptor (Homo sapiens) (P00533 whole entry, looked up): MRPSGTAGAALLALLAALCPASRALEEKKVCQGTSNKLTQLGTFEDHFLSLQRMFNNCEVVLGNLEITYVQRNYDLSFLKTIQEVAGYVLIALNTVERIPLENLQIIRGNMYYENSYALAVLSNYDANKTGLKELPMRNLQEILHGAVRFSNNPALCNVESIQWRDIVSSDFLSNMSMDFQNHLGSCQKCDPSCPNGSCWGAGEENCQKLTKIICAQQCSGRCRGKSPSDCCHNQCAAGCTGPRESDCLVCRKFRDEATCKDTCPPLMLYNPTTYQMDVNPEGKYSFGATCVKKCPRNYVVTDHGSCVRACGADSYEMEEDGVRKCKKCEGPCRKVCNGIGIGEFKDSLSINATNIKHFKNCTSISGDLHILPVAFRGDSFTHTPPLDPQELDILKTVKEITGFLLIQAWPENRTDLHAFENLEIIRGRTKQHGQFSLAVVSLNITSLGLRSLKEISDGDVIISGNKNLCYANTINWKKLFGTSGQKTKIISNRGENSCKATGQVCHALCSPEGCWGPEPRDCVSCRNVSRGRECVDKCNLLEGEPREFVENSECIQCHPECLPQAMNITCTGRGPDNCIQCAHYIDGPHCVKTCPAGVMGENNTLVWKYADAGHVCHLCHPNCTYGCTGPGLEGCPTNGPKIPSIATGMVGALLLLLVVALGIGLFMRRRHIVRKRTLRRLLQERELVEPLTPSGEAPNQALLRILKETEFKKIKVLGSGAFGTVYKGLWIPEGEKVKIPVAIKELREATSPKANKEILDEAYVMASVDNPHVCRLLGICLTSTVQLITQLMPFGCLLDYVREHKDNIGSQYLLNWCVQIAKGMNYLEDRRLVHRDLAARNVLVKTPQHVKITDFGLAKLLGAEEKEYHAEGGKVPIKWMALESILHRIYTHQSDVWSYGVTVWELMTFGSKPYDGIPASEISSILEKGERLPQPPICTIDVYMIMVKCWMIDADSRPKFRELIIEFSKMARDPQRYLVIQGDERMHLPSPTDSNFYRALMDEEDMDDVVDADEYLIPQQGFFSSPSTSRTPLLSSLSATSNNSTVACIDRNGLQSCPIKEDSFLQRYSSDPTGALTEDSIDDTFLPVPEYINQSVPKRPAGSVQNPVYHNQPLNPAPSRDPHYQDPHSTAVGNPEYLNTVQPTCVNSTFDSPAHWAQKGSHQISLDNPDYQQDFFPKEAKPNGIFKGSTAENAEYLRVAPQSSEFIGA
Sequence of Dickkopf-related protein 1 (Homo sapiens) (O94907 whole entry, looked up): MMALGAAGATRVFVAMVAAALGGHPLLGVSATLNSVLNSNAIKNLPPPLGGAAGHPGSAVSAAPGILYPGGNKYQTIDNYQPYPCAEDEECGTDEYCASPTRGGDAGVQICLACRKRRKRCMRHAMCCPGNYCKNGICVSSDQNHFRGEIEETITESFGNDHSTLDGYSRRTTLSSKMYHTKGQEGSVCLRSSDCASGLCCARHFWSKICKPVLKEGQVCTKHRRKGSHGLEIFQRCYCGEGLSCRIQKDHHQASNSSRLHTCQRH
Sequence of Follistatin-related protein 3 (Homo sapiens) (O95633 whole entry, looked up): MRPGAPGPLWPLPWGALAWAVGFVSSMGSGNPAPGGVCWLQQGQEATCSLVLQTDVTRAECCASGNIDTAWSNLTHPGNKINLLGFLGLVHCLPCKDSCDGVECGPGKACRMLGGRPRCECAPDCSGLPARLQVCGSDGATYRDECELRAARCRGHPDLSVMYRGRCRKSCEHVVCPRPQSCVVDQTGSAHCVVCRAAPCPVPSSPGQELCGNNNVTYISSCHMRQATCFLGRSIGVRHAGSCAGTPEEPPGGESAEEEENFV

`COCCOC(=O)N1C(=O)[C@@]2(c3cc(C#CCNC(N)=O)ccc31)[C@H](C(=O)NC[C@H](O)c1ccccc1)[C@H]1C(=O)O[C@H](c3ccccc3)[C@H](c3ccccc3)N1[C@@H]2c1ccc(OCCO)cc1`: the composite z-score came out at 1.44 in [1]; 0.398 in test [2]; 0.782 in test [3]; 0.872 in test [5]; 0.939 in test [6]; 0.565 in test [7]. For the same compound, the composite z-score in test [8] came out at 0.898; in test [9], 0.301; in [10], 0.649. The z-score in test [4] was -0.204 (inactive).

Consider `[N-]=[N+]=NCc1ccccc1C[C@]1(C(=O)N2CCOCC2)N=C(c2ccc(OCCCO)cc2)O[C@H]1c1ccccc1CN=[N+]=[N-]`, for which the composite z-score in test [1] was 1.33; in test [2], 1.42; in [3] it was 1.39; in test [5], 1.39; in test [6] it was 0.935; in [7] it was -0.134. Besides, the composite z-score was 0.217 in test [8], -0.275 in [9] and 1.43 in [10]. In test [4], the z-score was -1.2 (inactive).

In the case of `NCCCC[C@@H]1NC(=O)[C@H]2C[C@@H](C(=O)O)[C@@H](c3cccc(OCCO)c3)N2C1=O`, the composite z-score in test [1] amounted to 1.61; in [2], 1.21; in test [3], 0.752; in test [5] it was 1.51; in test [6], 1.35; in test [7] it was 1.53. The composite z-score in test [8] is 1.53; in test [9] it was 1.62; in test [10], 1.03. Besides, the z-score in [4] is -0.615 (inactive).

On to `[N-]=[N+]=NCc1ccccc1C[C@@]1(C(=O)O)N=C(c2ccc(OCCCO)cc2)O[C@@H]1c1ccccc1CN=[N+]=[N-]`, for which the composite z-score in test [1] is 0.705; in test [2], 0.317; in test [3], 0.779; in [5] it was 1.15; in test [6], 0.577; in [7], -0.227. For the same compound, the results for the composite z-score in test [8], in test [9] and in [10] were 0.814, 0.31 and 0.69, respectively. The z-score in test [4] is -0.806 (inactive).

For the compound `O=C(NCCO)C1=C[C@H](Oc2ccccc2I)[C@@H](O)[C@H](NCc2ccc(F)cc2)C1`, the composite z-score in test [1] is -1.55; in [2], -0.472; in [3], -0.552; in test [5], 1.61; in test [6] it was -0.814; in test [7], -0.201. Besides, the composite z-score in test [8] was -1.52; in test [9] it was 1.19; in [10], -2.01. In addition, in test [4], the z-score is -0.635 (inactive).

With `COc1ccc(NC(=O)O[C@H]2[C@H](OC(=O)Nc3ccc4c(c3)OCO4)[C@H](OC(=O)Nc3ccc4c(c3)OCO4)[C@@H](OC)O[C@@H]2CO)cc1`, the composite z-score in [1] was 1.51; in test [2], 0.125; in test [3], 0.58; in [5], 0.81; in test [6], 1.23; in test [7], -0.385. Also, the composite z-score in test [8] was found to be 0.59; in test [9], 0.409; in test [10], 0.753. For the same compound, the z-score in test [4] was -0.213 (inactive).

For the compound `CC(C)C(=C=CC[C@@H](O)c1cccc(OCCO)c1)CCO`, the composite z-score in [1] is 0.725; in test [2] it was 0.0614; in test [3] it was 0.111; in [5], 1.51; in test [6] it was -0.615; in test [7] it was -0.554. Also, the composite z-score in [8] amounted to 0.457; in [9], 0.137; in test [10] it was 0.677. In addition, the z-score in test [4] was -0.87 (inactive).

Turning to `COc1ccc(CCNC(=O)[C@@]2(Sc3ccc(C)cc3)CC(=O)N(Cc3cc(C(F)(F)F)cc(C(F)(F)F)c3)[C@@H]2c2ccc(CO)cc2)cc1`, the composite z-score in test [1] is 0.629; in [2], 0.18; in [3], 1.14; in [5], -1.59; in test [6], -0.655; in [7], -1.81. Besides, the composite z-score in [8] is -0.927; in test [9], -1.88; in test [10], -0.497. The z-score in test [4] was 0.257 (inactive).

With `CN(C)CCCNC(=O)[C@@H]1c2ccccc2C(=O)N(C2Cc3ccccc3C2)[C@H]1c1ccc(CO)cc1`, the composite z-score was 1.78 in test [1]; 0.227 in [2]; 0.559 in test [3]; -0.514 in [5]; 1.27 in [6]; -0.741 in test [7]. In addition, the values for the composite z-score in [8], in [9] and in test [10] were -0.12, -0.273 and 0.923, respectively. Moreover, in [4], the z-score was -0.196 (inactive).

Consider `CCCCCCCCCCC(O)C1C=CC2C(=O)N(C)C(=O)C2N1N1CCCCC1` (stereo not given), for which the composite z-score in test [1] was 0.331; in test [2] it was -0.267; in test [3] it was 0.598; in test [5], -1.9; in test [6] it was -1.41; in test [7], -2.01. Also, the composite z-score in test [8] was -1.63; in [9] it was -1.29; in [10] it was 1.35. Moreover, the z-score in [4] was 1.53 (inactive).

Take `CCCCC=C[C@@H](NC(=O)c1ccc(C(F)(F)F)cc1)c1ccccc1`: the composite z-score is -0.101 in test [1]; 0.256 in test [2]; 0.905 in [3]; -1.13 in test [5]; -1.03 in [6]; -1.28 in test [7]. Moreover, the composite z-score in [8] is -1.01; in [9], -1.37; in test [10] it was 1.37. Besides, the z-score in test [4] was -4.33 (inactive).

With `Cc1ccc(S[C@]2(C(=O)NCCN3CCOCC3)CC(=O)N(C3CCCCC3)[C@@H]2c2ccc(CO)cc2I)cc1`, the composite z-score in [1] was 0.567; in test [2], -0.69; in test [3], -0.13; in [5] it was 1.29; in test [6], 1.19; in test [7] it was 0.0803. Also, the results for the composite z-score in test [8], in test [9] and in test [10] were 1.19, -0.0675 and 0.714, respectively. Besides, in test [4], the z-score is -0.341 (inactive).

Consider `C=C(CCCC)/C(=C/C[C@H](OC(C)=O)c1cccc(OCCO)c1)c1cc(C(=O)OC)ccc1OC`, for which the composite z-score in test [1] is 0.286; in [2], -0.197; in [3], -0.096; in [5] it was 0.148; in [6], -0.157; in [7], -0.842. Further, the composite z-score in [8] is -0.574; in [9], -0.344; in test [10], 0.518. For the same compound, the z-score in [4] is -0.325 (inactive).

`C=CCC(OC(C)=O)[C@@H]1[C@@H](N(Cc2ccc(-c3ccccc3)cc2)C(=O)c2ccc(-c3ccccc3)cc2)c2cc(OCCCO)ccc2N1C(=O)c1ccc2ccccc2n1` (stereo not given in full): the composite z-score in test [1] was 0.212; in [2], 0.103; in [3] it was 0.168; in test [5], 0.46; in [6], 0.213; in [7] it was -0.486. Further, the composite z-score is 0.204 in test [8], -0.328 in test [9] and 1.38 in test [10]. Moreover, in test [4], the z-score is -1.27 (inactive).
